This is a sample that favours compounds with a hit; in the whole collection about 2.4% have one here.
D2 PAM-1 – Beta-Arrestin HTS for Positive Allosteric Modulators of the Human D2 Dopamine Receptor: Potentiators; DiscoveRx D2 beta-arrestin cells, luminescence, 90 min; 100% = 57 uM dopamine signal; 360,000 compounds, 0.23% hits; D(2) dopamine receptor (Homo sapiens), P14416; potentiation, % (test concentration not listed); in the data active = potentiation above about 50%; inconclusive = mostly about 30% to 49%
Target sequence (P14416 whole entry, looked up): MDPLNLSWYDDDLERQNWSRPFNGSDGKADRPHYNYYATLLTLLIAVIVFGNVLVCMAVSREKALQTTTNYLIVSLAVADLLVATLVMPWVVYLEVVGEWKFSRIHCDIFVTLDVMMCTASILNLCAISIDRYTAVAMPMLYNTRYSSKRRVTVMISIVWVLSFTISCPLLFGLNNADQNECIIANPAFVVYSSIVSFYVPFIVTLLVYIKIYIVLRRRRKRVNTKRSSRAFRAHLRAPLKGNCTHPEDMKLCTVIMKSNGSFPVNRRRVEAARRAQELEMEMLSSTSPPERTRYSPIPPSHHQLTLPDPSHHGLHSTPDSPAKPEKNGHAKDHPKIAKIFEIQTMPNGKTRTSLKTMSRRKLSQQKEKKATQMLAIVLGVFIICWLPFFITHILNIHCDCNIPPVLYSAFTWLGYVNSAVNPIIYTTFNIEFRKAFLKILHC
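D2 cells co-treated with compound plus 50 nM dopamine (EC20) for 90 min at 37 deg C to detect potentiation. Beta-arrestin recruitment was read as enzyme-fragment luminescence after 1 h at ambient temperature. Full response was set by 57 uM dopamine.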
D2 antagonist – HTS Assay for Allosteric Antagonists of the Human D2 Dopamine Receptor: Primary Screen for Antagonists | HEK293 TREx D2 cells, calcium flux, dopamine EC80 | AID 485344, 2010 | inhibition, % at 10 µM | 340,000 compounds, 2% hits | D(2) dopamine receptor (Homo sapiens), P14416; in the data active = inhibition above about 30%; inactive = below that, where a call was filed; note: 0% is about no effect
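Calcium mobilization kinetics were recorded at 1 s intervals in tetracycline-induced HEK293 T-REx D2 cells, first for 180 s after compound addition and then 180 s after EC80 dopamine.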
D2 ag-1 – Beta-Arrestin HTS for Positive Allosteric Modulators of the Human D2 Dopamine Receptor: Agonists; DiscoveRx PathHunter D2 beta-arrestin, luminescence, 90 min; 100% = 57 uM dopamine signal; activation, % (test concentration not listed); 360,000 compounds, 0.084% hits; in the data active = activation above about 40%; inconclusive = between about 15% and that limit
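DiscoveRx PathHunter D2 beta-arrestin cells (2,100/well) attached overnight, then compound-stimulated 90 min at 37 C in HBSS/10 mM HEPES/0.1% Tween-20 buffer; beta-galactosidase complementation read by luminescence after 1 h at ambient temperature. Dopamine 57 uM final (EC100) as control.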
D2 PAM-2 – HTS Assay for Positive Allosteric Modulators of the Human D2 Dopamine Receptor: Primary Screen for Potentiators; D(2) dopamine receptor (Homo sapiens), P14416; HEK293 T-REx D2, calcium flux, EC20 dopamine potentiation; potentiation, % at 10 µM; 340,000 compounds, 0.34% hits;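 active = potentiation over 3 SD above the plate norm, cut at about 30% in these data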; note: 0% is about no effect
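Tetracycline-induced HEK293 T-REx cells force-coupled to calcium signalling expressed D2; compounds were pin-added after a 10 s baseline, read kinetically 180 s, then an EC20 dopamine challenge followed with a further 180 s calcium read.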
D2 ag-2 – HTS Assay for Allosteric Agonists of the Human D2 Dopamine Receptor: Primary Screen for Agonists; D(2) dopamine receptor (Homo sapiens), P14416; HEK293 T-REx D2 cells, calcium flux agonist mode; activation, % at 2 µM; 340,000 compounds, 0.53% hits; AID 485358, 2010;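 active = activation over 3 SD above normal in the single-dose calcium agonist read, cut at about 30% in these data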; note: 0% is about no effect
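Tetracycline-induced HEK293 Trex cells with D2 receptor force-coupled to calcium signaling, plated overnight at 30 C and loaded with no-wash calcium dye. Calcium flux read kinetically for 180 s after compound addition; responses flag agonists.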
Numbers without * were called inactive; ? = inconclusive; . = not tested or not shown; ! = not confirmed by another sample.

SMILES | D2 PAM-1 | D2 antagonist | D2 ag-1 | D2 PAM-2 | D2 ag-2
CCOc1ccc2c(c1)c(=O)c(C(=O)c1ccc(CC)cc1)cn2CC(=O)Nc1ccccc1C | . | . | . | -23 | 1
O=C(NC1CCCCC1)c1cc(Nc2cccc(C(F)(F)F)c2)nc2ccccc12 | . | . | . | 23 | -1
Cc1cc(C)c(NC(=O)c2ccc(CN3CCc4ccccc4C3)cc2)c(C)c1 | -43 | 52* | -1 | -24 | 8
CC1CCCCC1NC(=O)Cn1cccc1C(=O)c1ccccc1 (configuration not stated) | -9 | -10 | -5 | 35* | 0
CCCCNC(=O)Nc1ccc2c(c1)N(C)C(=O)c1ccccc1S2 | -15 | 46* | -1 | -17 | 1
CNC(=O)Cn1c(=O)c2cccn2c2ccc(F)cc21 | . | . | . | -4 | 0
Clc1ccc(-c2ccc(/C=N/Nc3nncc(-c4ccccc4)n3)o2)cc1 | -7 | -6 | -3 | -3 | 0
Cc1ccc(S(=O)(=O)NCCC(=O)NCc2cccnc2)cc1 | 4 | . | 6 | . | .
CCCCS(=O)(=O)N1C2=NC(C(=O)OC)=C(C(=O)OC)[C@@H]3N(C)c4ccc(OC)cc4[C@]23C[C@H]1C(=O)OC | -4 | 34* | -3 | 3 | 0
CCOC(=O)c1c(NC(=O)CSc2cn(CCNC(=O)c3c(F)cccc3F)c3ccccc23)sc2c1CCC2 | . | . | . | -2 | 0
O=C(NC1CC(=O)N(c2ccc(Cl)cc2)C1)C1CCCCC1 (configuration not stated) | . | . | . | -8 | -1
CCN(c1cccc(C)c1)S(=O)(=O)c1c(C)nc2sc(C)cn2c1=O | . | . | . | -3 | 0
O=C(Cn1cc(S(=O)(=O)Cc2ccc(F)cc2)c2ccccc21)NCCc1ccccc1 | . | . | . | -6 | 1
Cc1cc(NC(=O)Cn2c(=O)oc3ccccc32)no1 | -3 | 33* | -3 | 4 | 0
O=C1/C(=C\c2cccc(O)c2O)SC(=S)N1Cc1ccccc1 | -5 | . | 3 | 14 | .
COc1cc(NC(=O)c2cnn3c(C(F)F)cc(C4CC4)nc23)c(OC)cc1Cl | -3 | 3 | -2 | -2 | 0
COc1cc(OC)cc(C(=O)NC(=S)N2CCCCC2c2cccnc2)c1 (configuration not stated) | -12 | 41* | -2 | 5 | -1
Nc1nnc(SCC(=O)NNC(=O)c2ccc(F)cc2)s1 | -14 | -39 | -3 | -7 | 0
O=[N+]([O-])c1ccc(Sc2nnnn2-c2ccccc2)c(Cl)c1 | 30 | 36* | 13 | -6 | -1
O=C(CN1CCOCC1)N1CCN(c2ccc([N+](=O)[O-])cc2)CC1 | -10 | 83* | -6 | -14 | 0
COc1ccc(/C=C(/NC(=O)c2cccc([N+](=O)[O-])c2)C(=O)O)cc1OC | -4 | 56* | 4 | -3 | 0
CCCCOc1cccc(C(=O)N(Cc2ccc(C)o2)c2ccccn2)c1 | . | . | . | -10 | .
Cc1cc(O)c(CN2CCN(c3ccc(F)cc3)CC2)c2oc(=O)cc(C)c12 | . | . | . | 4 | .
COc1cccc(-c2nc(SCC(=O)NC3CCCC3)c(-c3ccc(F)cc3)[nH]2)c1 | . | . | . | -15 | .
CCOC(=O)c1csc(NC(=O)C(C)(C)C)n1 | -5 | 41* | -6 | -6 | -1
SMILES | D2 PAM-1 | D2 antagonist | D2 ag-1 | D2 PAM-2 | D2 ag-2
C1COC(NC(C2CC2)C2CC2)=N1 | -9 | 36* | 0 | -4 | 2
O=C1C=C(c2cccs2)C[C@H](c2ccccc2)[C@H]1n1nnc([N+](=O)[O-])n1 | 92* | -10 | ? | 7 | -1
COc1cccc(OC)c1OCCCN1CCC(Cc2ccccc2)CC1 | -25 | 89* | 6 | -27 | 23
CCN(CC)c1ccc(/C=C(/C#N)c2nc3ccc(C)cc3[nH]2)c(OC(C)C)c1 | -17 | -2 | -6 | -7 | 42*
Cc1ccc(S(=O)(=O)C2(C(=O)NC3CCCC3)CC2)cc1 | 8 | -1 | 2 | 35* | 0
CN(CCCNC(=O)CCCOc1cc(=O)n(C)c2ccccc12)Cc1ccccc1 | -19 | 23 | -5 | -14 | 1
O=C(C1CCN(S(=O)(=O)c2cccc3nsnc23)CC1)N1CCn2c1nc1ccccc12 | -58 | . | -17 | . | .
COc1ccc(S(=O)(=O)NCCc2sc3nc(-c4ccc(C)cc4)nn3c2C)cc1C | . | . | . | -8 | 1
O=C(CN1CCc2ccccc2C1)Nc1ccccc1C(F)(F)F | -2 | 4 | 13 | -4 | 34*
CCOC(=O)N1CCN(CC(O)COCc2ccc(Cl)cc2)CC1 (configuration not stated) | -11 | -8 | -1 | 15 | 1
CCc1ccc(NC(=O)CCn2c(-c3ccc(OC)cc3)cc(C(C)=O)c2C)cc1 | . | . | . | 9 | 0
Cc1cccc(C)c1NC(=O)Cn1c(SCC(=O)NCc2ccccc2)nc2ccccc21 | . | . | . | -2 | 0
COc1ccc(NC(=O)C2(c3cccs3)CCOCC2)cc1Cl | . | . | . | -6 | 1
COc1ccc(-c2cc(=O)oc3cc(OCC(=O)NCCCn4ccnc4)ccc23)cc1 | -19 | -4 | 2 | -2 | -1
O=C(Nc1ccc(S(=O)(=O)N2CCCC2)cc1)c1ccc(CN2CCc3ccccc3C2)cc1 | -36 | 64* | 1 | -16 | 3
O=Cc1ccc2noc(-c3ccc(Cl)cc3)c2c1 | 80* | . | ? | . | .
CCOC(=O)Nc1sc(NS(=O)(=O)c2ccccc2)nc1C | 86* | 1 | 12 | -6 | 0
c1ccc(CN2CCC(Nc3ncnc4sccc34)CC2)cc1 | -13 | 77* | -4 | -19 | 1
CCC(=O)Nc1ccc(CC)cc1-c1nc2ccccc2n(CC(=O)Nc2ccccc2C)c1=O | . | . | . | 2 | 0
COc1cccc(-n2c([S-])c(C(=O)Nc3ccc(C(F)(F)F)cc3)[n+]3ccccc23)c1 | . | 35* | . | -24 | -1
Cc1ccc(S(=O)(=O)N/N=C\c2cccnc2)cc1 | -14 | 35* | 4 | -1 | 0
COc1ccccc1NC(=O)CSc1ccc(-c2ccccn2)nn1 | 4 | 14 | -3 | -4 | -1
CC(C)Oc1ccc(CNC(=O)CCn2c(=O)c3cccn3c3ccc(F)cc32)cc1 | . | . | . | -14 | 0
O=C(Nc1ccc(NC(=O)C2CC2)cn1)c1ccccc1Cl | 2 | 23 | -2 | 9 | 0
NC(=O)c1nc(Nc2ccccc2)sc1NC(=O)c1ccccc1Br | . | . | . | -1 | 2
O=C1CCCc2ccccc2N1 | 1 | -6 | 8 | 46* | 1
CCC1CCCCN1CCCCOc1cccc(Cl)c1 (configuration not stated) | -16 | 55* | -1 | -25 | 0
COc1ccc(OC)c(-c2nn(-c3ccccc3)cc2C(=O)NCC(c2ccco2)N2CCCC2)c1 (configuration not stated) | -35 | 36* | -3 | -20 | 0
